# Screening data from PubChem BioAssay.
# Hits are enriched below; roughly 20% of the tested compounds scored in any of these assays.
# CHX counter: affects cycloheximide protein synthesis inhibition readout, counter-screen. hit rate 12% among 300,000. max response, %. cell reporter, cycloheximide protein synthesis inhibition counterscreen; in the data active means max response mostly above about 13%, no sharp cut-off; inactive means mostly below about 14%; further: read at 38.3 µM for the half of the compounds with a filed dose; 0% is about no effect
# Shiga inhibitor: Shiga toxin inhibition; AID 2315; Vero cells, Shiga toxin protein synthesis inhibition reporter; hit rate 9.2% among 290,000; inhibition, % at 38.7 µM; in the data active means inhibition mostly above about 28%, no sharp cut-off; inactive means mostly below about 43%; further: 0% is about no effect
# HCMV antiviral: human cytomegalovirus inhibition | HFF cells, HCMV-luciferase reporter, 72 h; hits give low values | activity change, negative = inhibition, % at 57.5 µM | hit rate 4.5% among 410,000; in the data active means activity change below about -60%; inconclusive means no clear call, values can overlap the other calls; inactive means above about -39%; further: on the % scale 0 is the no-effect control and ±100 the full control effect
#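 Two compound doses tested in HFFs infected with HCMV-luciferase, MOI 1 PFU/cell, 72 h at 37C. Lysate luminescence read with OneGlo; data normalized against buffer-only and 10uM Salinomycin inhibitor controls.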
# Pf growth 96h: inhibits malaria parasite growth, 96 h | hit rate 6.9% among 320,000 | P. falciparum luciferase reporter growth, 96 h | Potency, µM (titrated, usually from 28.7 µM), inactives show top-dose activity change, negative = inhibition, most hits filed as inhibitors; further: potency means the concentration at half of the fitted maximal effect; on the % scale 0 is the no-effect control and ±100 the full control effect
#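 Two-generation exposure (96 h) targets delayed-death phenotype. Reporter parasites carrying integrated firefly luciferase, in red cells at 2% hematocrit and 0.05% parasitemia final, kept at 37 C, 5% CO2; luminescence loss indicates inhibition.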
# Pf growth 48h: P. falciparum growth inhibition at 48 hours (one generation) | P. falciparum luciferase growth in erythrocytes, 48 h | Potency, µM (doses to about 28.7 µM), for the others: at the highest dose activity change, negative = inhibition, most hits filed as inhibitors | hit rate 5.9% among 310,000; further: potency means the concentration at half of the fitted maximal effect; on the % scale 0 is the no-effect control and ±100 the full control effect
#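 First compound was added to culture medium, then infected red cells at 0.1% parasitemia and 2% hematocrit (final). After incubation at 37 C under 5% CO2, luciferase detection reagent was dispensed and light output recorded.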
# The depositor's hits bear a star; i = inactive; ? = inconclusive; . = no result given; [ ] = remark or other dose. Unless noted, the call rests on the fitted dose curve; in most records, active means well fitted inhibition curve with a large enough effect; inconclusive means small, poorly fitted or top-dose-only effect, or another doubt; inactive means no such curve, though single readings can be large or run the other way.
SMILES,CHX counter,Shiga inhibitor,HCMV antiviral,Pf growth 96h,Pf growth 48h
CCOC(=O)c1ccc(NC(=O)NCCN2CCCCC2)cc1,9.3*,-1.1,27.5,.,-24.7%
COCCOC1CCN(C(=O)c2cc(COc3ccc(F)cc3F)on2)CC1,22.8*,75.2,17.4,?,11.6%
CCN(CC)c1ccc(/C=N/N2CCN(Cc3ccccc3)CC2)c(O)c1,-3.3,-11.4,39.5,?,?
CCc1ccc(NC(=O)CN2C(=O)CCSc3ccccc32)cc1,.,.,11.0,.,.
O=C1NC(=S)NC(=O)C1=Cc1cccc2cc3ccccc3cc12,13.5,14.8,-94.2*,?,?
CCOC(=O)[C@]12CCC=C1N(Cc1ccc(Cl)cc1Cl)C(=O)[C@H](CC(=O)NCc1ccc(C)o1)C2,.,.,7.2,.,.
COc1ccc(NC(=S)N2CCc3ccccc32)cc1OC,40.2*,90.3*,-12.9,-16.1%,-11.3%
c1ccc(-c2cccs2)nc1,0.7,-5.0,16.0,25.6%,?
CC(=O)Nc1cccc(C(=O)OC(C)C(=O)N2CCc3ccccc32)c1 (stereo unspecified),.,.,0.2,5.6%,-5.2%
CCc1ccc(NC(=O)Cn2c(=O)n(CCC(=O)NCCc3ccc(OC)c(OC)c3)c(=O)c3ccccc32)cc1,.,.,-0.8,.,.
CN(C)CC1CCn2c(c(C3=C(c4cn(C)c5ccccc45)C(=O)NC3=O)c3ccccc32)C1 (stereo unspecified),-9.6,-11.6,.,.,.
Cc1cccc(C(=O)Nc2ccc(N3CCN(c4ccc(F)cc4)CC3)c(C(=O)O)c2)c1,.,.,5.0,.,.
CC(C)(C)c1ccc(C2CC2C(=O)N/N=C\c2cc3ccccc3nc2Cl)cc1 (stereo unspecified),-0.6,-12.2,52.4,?,?
CC1C=CCC2C(=O)N(c3cccc(C(=O)NCCc4ccccc4)c3)C(=O)C12 (stereo unspecified),-2.6,-7.8,-61.0*,5.8%,-4.2%
c1ccc(Cc2cnc(N3CCN(Cc4ccc5c(c4)OCCO5)CC3)nc2)cc1,.,.,18.9,.,.
COc1ccc(/C=N/NC(=O)c2ccccc2)cc1CN1CCN(c2ccc(F)cc2)CC1,12.4*,24.6,-14.9,12.3%,3.2%
COc1ccccc1-c1noc(-c2ccc(NC3CCCCC3)c([N+](=O)[O-])c2)n1,.,.,0.5,.,.
O=C(Nc1ccc(NC(=O)c2ccc(Cl)cc2Cl)cc1)c1ccc2c(c1)OCO2,-1.2,9.9,-13.9,?,27.0%
COCc1nnc(NC(=O)CSCc2ccccc2)s1,2.6,2.4,-0.6,32.1%,33.8%
CCCNC(=O)N1c2ccccc2Sc2ccccc21,-2.2,28.0,33.8,?,?
N#Cc1nc(-c2ccccc2F)oc1NCCN1CCOCC1,-3.2,1.3,19.1,9.28µM*,.
CCOc1ccccc1Nc1nc(N)nc(CSc2nccc(C)n2)n1,-1.6,-12.2,2.3,26.4%,-2.2%
O=P(OC1CCCCC1)(OC1CCCCC1)C(O)c1ccccc1 (stereo unspecified),-2.1,-25.3,-2.7,-13.5%,.
N#C/C(=C\c1cc(Br)c(O)c(Br)c1)c1nc2ccccc2c(=O)[nH]1,.,.,0.2,.,.
COc1ccc(CN2C[C@@H](CO)O[C@@H](n3cnc4c(N(C)C)ncnc43)C2)cc1,.,.,-21.6,.,.
SMILES,CHX counter,Shiga inhibitor,HCMV antiviral,Pf growth 96h,Pf growth 48h
CCN(CCCNS(=O)(=O)c1ccc2c(c1)CCN2C(C)=O)c1cccc(C)c1,7.0,21.4,-36.4,?,.
O=C(Cc1ccccc1)NNC(=O)c1ccc(NC(=O)c2ccccc2)cc1,9.3,-7.8,-2.7,-18.9%,-11.3%
COc1cc(/C=C/C(=O)Nc2cc(C(F)(F)F)ccc2Cl)cc(OC)c1OC,-4.9,-11.8,-18.3,2.62µM*,10.4µM*
Cc1ccc(C(=O)Nc2ccccc2C(=O)N2CCOCC2)cc1[N+](=O)[O-],5.0,-3.7,3.5,0.0%,21.7%
COc1cc2c(cc1OC)/C(=C/C(=O)c1ccc([N+](=O)[O-])c(C)c1)NCC2,1.2,19.4,-26.2,5.22µM*,9.28µM*
CCOC(=O)c1ccccc1NC(=O)c1cccc2c1C(=O)N(C1CCN(C(=O)OCC)CC1)C2,-3.7,3.2,0.3,-3.2%,.
O=C(CSc1nc2ccc(Cl)cc2[nH]1)c1cccs1,57.8*,122.4*,0.0,0.0%,40.8%
CS(=O)(=O)c1cnc2c(-c3ccsc3)cnn2c1N,37.8*,66.5*,-36.0,139.9%,78.6%
CC1CCN(C(=O)c2ccc3c(c2)OCO3)CC1,9.3,3.4,8.6,13.1µM*,0.2%
Cc1ccc(N2CC(C(=O)OCC(=O)Nc3ccccc3C)CC2=O)cc1 (stereo unspecified),.,.,-19.6,-5.1%,16.2%
COc1ccc2ccccc2c1/C=N/NC(=O)c1ccccc1F,10.8*,26.0,7.1,?,28.8%
O=C(NCC(c1ccc(Cl)cc1)N1CCCCC1)c1ccc(F)cc1 (stereo unspecified),.,.,3.1,.,.
CCOC(=O)c1[nH]c(C)c(C(=O)OCC)c1C,64.7*,138.4*,84.6,44.7%,.
COc1ccc(-n2nc(C(=O)NCC(=O)N3CCCCC3)c3ccccc3c2=O)c(OC)c1,17.9*,32.7,68.0,?,20.9%
Cc1cc(C(=O)CSc2n[nH]c(N)n2)c(C)n1-c1ccccc1,36.5*,49.8*,74.7,.,105.2%
COc1ccccc1C(=O)OCc1cc(=O)n2nc(C3CCCCC3)sc2n1,.,.,25.1,.,.
N#CC1=C(N)Oc2cc(O)ccc2C1c1ccccc1 (stereo unspecified),1.0,-9.3,-5.2,.,0.7%
Cc1nn(Cc2ccccc2Cl)c(C)c1NC(=O)CCCn1nc([N+](=O)[O-])c(Cl)c1C,-0.8,-7.9,5.0,4.65µM*,-14.9%
COc1ccc(NC(=O)CCCN2C(=O)C3CC=CCC3C2=O)cc1 (stereo unspecified),23.9*,40.0*,-19.1,10.4µM*,12.6%
CCC(C)NC(=O)CCSCCC(=O)NC(C)CC (stereo unspecified),-4.8,10.1,15.9,?,?
O=C(N/N=C/c1ccccc1[N+](=O)[O-])c1ccc(CN2CCOCC2)cc1,16.4,-18.9,1.8,9.28µM*,25.1%
CCCn1nnc(NC(=O)/C=C/c2ccccc2)n1,16.7*,51.9,30.8,14.7%,0.0%
O=C(c1cccs1)N1CCC(c2ccccc2)C1 (stereo unspecified),41.2*,97.1*,38.3,4.3%,64.6%
CSc1nnc2c3ccccc3n(Cc3ccccc3)c2n1,-3.4,-1.1,-23.1,.,4.6%
Cc1cs/c(=N\N=C2CCCCC2)n1Cc1ccco1,33.5*,69.0*,-9.0,40.6%,18.6%
COC(=O)C[C@H]1CC[C@@H](NC(=O)Nc2ccc3c(c2)OCO3)[C@@H](CO)O1,.,.,-8.6,.,.
